# Where “and” joins values, the source holds several entries; their conditions need not be identical. Equal values may be shown once. Some compounds were tested as several samples or in several runs, with calls that do not always agree. Calls of active or inactive are those of the source. Rule for the calls: active = hit-call score of the fitted dose curve at least 0.9, where 1 is the maximum; inactive = score below 0.9.
# Assay: ATG_EGR_CIS: Attagene CIS-FACTORIAL HepG2 Assay for human Early Growth Response 1 (EGR1) (AID 2282938)
# Conditions: HepG2 Attagene CIS-FACTORIAL EGR reporter mRNA; actives raise or lower the signal
# Outline: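 HepG2, transient MRTU transfection (cis promoters), 24 h compound. RNA → RT (oligo-dT) → PCR → 6-FAM labelling → HpaI cut → CE fluorescence. Bidirectional fit, DMSO baseline.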
SMILES,outcome,AC50
COc1cccc(C=O)c1,inactive,
COc1ccc(OC)c(C=O)c1,inactive,
COc1cc2c(cc1OC)[C@@]13CCN4CC5=CCO[C@H]6CC(=O)N2[C@H]1[C@H]6[C@H]5C[C@H]43,inactive,
ClC1=C(Cl)[C@]2(Cl)[C@@H]3[C@@H](Cl)[C@@H](Cl)C[C@@H]3[C@@]1(Cl)C2(Cl)Cl,inactive,
CC(C)(C)c1cc(O)ccc1O,,120 µM (active)
O=C(O)C(F)(F)C(F)(F)C(F)(F)C(F)(F)C(F)(F)C(F)(F)F,inactive,
CC(C)(OO)c1ccccc1,inactive,
CCOP(=S)(OCC)Oc1ccc(S(C)=O)cc1 (centres undefined),inactive,
C[C@]12CCC(=O)C[C@@H]1CC[C@@H]1[C@@H]2CC[C@]2(C)[C@@H](O)CC[C@@H]12,inactive,
CC(C)(C)CC(C)(C)c1ccc(O)cc1,inactive,
CN(C)N=O,inactive,
CCN1CCC2(CC1)COc1cc3c(cc12)N(C(=O)c1ccc(-c2ccc(-c4nnc(C)o4)cc2C)cc1)CC3,inactive,
ClCC(Cl)CCl,inactive,
O=C1C2(Cl)C3(Cl)C4(Cl)C(Cl)(Cl)C5(Cl)C3(Cl)C1(Cl)C5(Cl)C24Cl (centres undefined),inactive,8.48 µM (active)
[O-][Cl+2]([O-])O,inactive,
O=C/C=C/c1ccccc1,inactive,
CCC(C)c1cccc(C(C)CC)c1O (centres undefined),inactive,
CC(C)(c1ccc(OCC2CO2)cc1)c1ccc(OCC2CO2)cc1 (centres undefined),,33.4 µM (active)
COP(=S)(OC)Oc1cc(Cl)c(Cl)cc1Cl,inactive,

SMILES,outcome,AC50
O=C(c1ccccc1)C(Cl)Cl,,26.6 µM (active)
C[C@@H]1C[C@@H]([C@H](O)CC2CC(=O)NC(=O)C2)C(=O)[C@@H](C)C1,inactive,
c1ccc(N=NNc2ccccc2)cc1,,83.5 µM (active)
CC(C#N)CCC#N (centres undefined),inactive,
C(=NC1CCCCC1)=NC1CCCCC1,,3.17 µM (active)
O=c1[nH]c(=O)[nH]c(=O)[nH]1,inactive,
Cl/C=C/Cl,inactive,
Cc1ccc(N)cc1Cl,inactive,
C[C@]12CC[C@H](O)CC1=CC[C@@H]1[C@@H]2CC[C@]2(C)C(=O)CC[C@@H]12,inactive,
CCCCCCCCc1ccc(O)cc1,inactive,
CCSC(C)CC1CC(=O)C(C(CC)=NOC/C=C/Cl)=C(O)C1 (centres undefined),inactive,
O=C(O)C(F)(F)C(F)(F)C(F)(F)C(F)(F)C(F)(F)C(F)(F)C(F)(F)C(F)(F)C(F)(F)C(F)(F)F,,24.7 µM (active) and 14.8 µM (active)
CC(C)c1cccc(C(C)C)c1O,inactive,
CC(C)c1ccc(CO)cc1,inactive,
CC1(C)Cc2cccc(O)c2O1,inactive,
CCOP(=O)(CN(CCO)CCO)OCC,inactive,
N#Cc1ccccn1,inactive,
COc1ccccc1OC,inactive,
Oc1cccc2cccnc12,inactive,70.1 µM (active)

# Assay: ATG_M_19_CIS: Attagene CIS-FACTORIAL HepG2 Assay for M19 Transcription Factor (Internal Marker) (AID 2282939)
# Conditions: HepG2 Attagene CIS-FACTORIAL M19 internal marker reporter; actives raise or lower the signal
# Outline: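 Internal marker readout, fitted in both directions against DMSO, from HepG2 cells carrying transfected cis-element reporter constructs; RT-PCR and capillary electrophoresis of reporter mRNA after 24 h exposure.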
SMILES,outcome,AC50
COc1cccc(C=O)c1,inactive,
COc1ccc(OC)c(C=O)c1,inactive,
COc1cc2c(cc1OC)[C@@]13CCN4CC5=CCO[C@H]6CC(=O)N2[C@H]1[C@H]6[C@H]5C[C@H]43,inactive,
ClC1=C(Cl)[C@]2(Cl)[C@@H]3[C@@H](Cl)[C@@H](Cl)C[C@@H]3[C@@]1(Cl)C2(Cl)Cl,inactive,
CC(C)(C)c1cc(O)ccc1O,inactive,
O=C(O)C(F)(F)C(F)(F)C(F)(F)C(F)(F)C(F)(F)C(F)(F)F,inactive,
CC(C)(OO)c1ccccc1,inactive,
CCOP(=S)(OCC)Oc1ccc(S(C)=O)cc1 (centres undefined),inactive,
C[C@]12CCC(=O)C[C@@H]1CC[C@@H]1[C@@H]2CC[C@]2(C)[C@@H](O)CC[C@@H]12,inactive,
CC(C)(C)CC(C)(C)c1ccc(O)cc1,inactive,
CN(C)N=O,inactive,
CCN1CCC2(CC1)COc1cc3c(cc12)N(C(=O)c1ccc(-c2ccc(-c4nnc(C)o4)cc2C)cc1)CC3,inactive,
ClCC(Cl)CCl,inactive,
O=C1C2(Cl)C3(Cl)C4(Cl)C(Cl)(Cl)C5(Cl)C3(Cl)C1(Cl)C5(Cl)C24Cl (centres undefined),inactive,
[O-][Cl+2]([O-])O,inactive,
O=C/C=C/c1ccccc1,inactive,
CCC(C)c1cccc(C(C)CC)c1O (centres undefined),inactive,
CC(C)(c1ccc(OCC2CO2)cc1)c1ccc(OCC2CO2)cc1 (centres undefined),inactive,
COP(=S)(OC)Oc1cc(Cl)c(Cl)cc1Cl,inactive,

SMILES,outcome,AC50
O=C(c1ccccc1)C(Cl)Cl,inactive,
C[C@@H]1C[C@@H]([C@H](O)CC2CC(=O)NC(=O)C2)C(=O)[C@@H](C)C1,inactive,
c1ccc(N=NNc2ccccc2)cc1,inactive,
CC(C#N)CCC#N (centres undefined),inactive,
C(=NC1CCCCC1)=NC1CCCCC1,inactive,
O=c1[nH]c(=O)[nH]c(=O)[nH]1,inactive,
Cl/C=C/Cl,inactive,
Cc1ccc(N)cc1Cl,inactive,
C[C@]12CC[C@H](O)CC1=CC[C@@H]1[C@@H]2CC[C@]2(C)C(=O)CC[C@@H]12,inactive,
CCCCCCCCc1ccc(O)cc1,inactive,
CCSC(C)CC1CC(=O)C(C(CC)=NOC/C=C/Cl)=C(O)C1 (centres undefined),inactive,
O=C(O)C(F)(F)C(F)(F)C(F)(F)C(F)(F)C(F)(F)C(F)(F)C(F)(F)C(F)(F)C(F)(F)C(F)(F)F,inactive,138 µM (active)
CC(C)c1cccc(C(C)C)c1O,inactive,
CC(C)c1ccc(CO)cc1,inactive,
CC1(C)Cc2cccc(O)c2O1,inactive,
CCOP(=O)(CN(CCO)CCO)OCC,inactive,
N#Cc1ccccn1,inactive,
COc1ccccc1OC,inactive,
Oc1cccc2cccnc12,inactive,

# — PubChem BioAssay (EPA / NIEHS)
